The text below walks through data of PubChem BioAssay.

Molecules are shown by their SMILES. Where “and” joins values, the source holds several entries; their conditions need not be identical. Equal entries are not always repeated. Results filed as inconclusive are left out. Calls of active or inactive are those of the source.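 The calls were made as follows, unless noted: active = normalized viability below 100% at a tested concentration; inactive = the rest.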

Experiment [1] in a line: viability loss in pontine glioma line – cell-based, SU-DIPG-XXV, MIPE5.0, CellTiter-Glo, qHTS, dose response (AID 1347065; cut-off not given, nearly all actives have AC50 up to about 26 µM;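 also: cells exposed to compound for 48 hours before ATP readout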). Particulars: CellTiter-Glo ATP luminescence. Background: ATP-based viability assays read luminescence as a measure of living cells.
Experiment [2] can be described thus: growth inhibition of DIPG cells – cell-based, MIPE4.0 library, CellTiter-Glo luminescence, qHTS (AID 1347066; cut-off not given, nearly all actives have AC50 up to about 30 µM;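 also: cells exposed to compound for 48 hours before readout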). The conditions noted are these: SU-DIPG-VI viability, CellTiter-Glo ATP luminescence.
Experiment [3] is described as follows: JHH-DIPG-1 glioma cell viability, MIPE5.0 library, CellTiter-Glo luminescence, qHTS (AID 1347067; cut-off not given, nearly all actives have AC50 up to about 26 µM;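 also: cells exposed to compound for 48 hours before readout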). Particulars: JHH-DIPG-1 glioma viability, CellTiter-Glo ATP luminescence.
The nature of experiment [4]: growth inhibition of DIPG cells – cell-based, MIPE5.0 library, qHTS (AID 1347068; cut-off not given, nearly all actives have IC50 up to about 30 µM;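 as to IC50: cells exposed to compound for 48 hours before viability readout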). Particulars: SU-DIPG-XXV viability.
Experiment [5] in a line: viability loss with induced miR-34 in A549 – imaging, A549 dox-inducible miR-34, nuclei and caspase counts, primary screen (AID 1347080;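 active = compounds whose cell count with miR-34 switched on is under 0.7 times the count with it off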). Particulars: A549 miR-34 inducible, Hoechst nuclei count, 48 h.
Experiment [6] is described as follows: blockers of cellular phospholipid synthesis – cell-based, LOPAC library, screen 4, primary screen (AID 1347384; call rule not given here). The conditions noted are these: animal cells, phospholipid biosynthesis inhibition screen; at 10 µM.
Experiment [7] can be described thus: MELAS cybrid and Rieske KO viability enhancers – cell-based, MELAS cybrids, Rieske KO mouse fibroblasts, CellTiter-Glo, primary screen (AID 1508586;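 active = mean z-score across replicates of 1.96 or higher in either the MELAS or the Rieske mutant cell line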;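 also: z relative to plate mean and SD of compound and empty wells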). Particulars: low glucose.
Experiment [8] in a line: drug combination growth inhibition, ovarian cancer – cell-based, oncology-focused library, rucaparib conditional, profiling panel (AID 1508598). The conditions noted are these: patient-derived ovarian cancer cells, CellTiter-Glo viability, 144 h, stronger effect = lower value.
The mark [9] stands for this setting: stronger effect = lower value, cell number ratio, induced over uninduced.
Where [10] appears, read: measured here: relative caspase fold change +Dox/-Dox.
[11] abbreviates: measured here: total cells with miR-34 induction, stronger effect = lower value.
Where [12] appears, read: measured here: total cells without miR-34 induction.
Setting [13] is: MELAS cybrid survival, CellTiter-Glo 48 h, stronger effect = higher value.
Setting [14] is: Rieske KO mouse fibroblast survival, CellTiter-Glo 72 h.

As to `NCCS(=O)(=O)O`, the outcome in experiment [1], in experiment [2], in experiment [3], in experiment [4] and in experiment [6] was inactive. Moreover, the fold change in experiment [5] (setting [9]) is 0.992 (inactive) and 0.904 (inactive); in experiment [5] (setting [10]) it was 1.43 and 3.02. Further, the cell count was 10100 and 12500 in experiment [5] (setting [11]); 10200 and 13800 in experiment [5] (setting [12]).

With `CN(C)c1ccc(C(=C2C=CC(=[N+](C)C)C=C2)c2ccc(N(C)C)cc2)cc1`, the values for the AC50 in experiment [1], in experiment [2] and in experiment [3] were 833 nM (active), 372 nM (active) and 1860 nM (active), respectively. For the same compound, the IC50 (usually the concentration at which inhibition is half-maximal) in experiment [4] was 2630 nM (active). The fold change in experiment [5] (setting [9]) is 0.999 (inactive) and 0.737 (inactive); in experiment [5] (setting [10]), 0.9 and 1.26. Moreover, the cell count in experiment [5] (setting [11]) is 1530 and 788; in experiment [5] (setting [12]), 1530 and 1070. The z-score was 3.09 (active) in experiment [7] (setting [13]) and -2.82 in experiment [7] (setting [14]).

Consider `C[C@]12CC[C@@H]3c4ccc(O)cc4CC[C@H]3[C@@H]1C[C@@H](O)[C@@H]2O`, for which the compound was called inactive in experiment [1], in experiment [2] and in experiment [4]. Further, the concentration at half-maximal activity (AC50) – broadly, the concentration at which the activity in the assay is half-maximal – in experiment [3] is 23500 nM (active). Further, the fold change in experiment [5] (setting [9]) is 0.957 (inactive) and 0.899 (inactive); in experiment [5] (setting [10]), 0.729 and 1.36. Also, the cell count is 9380 and 8690 in experiment [5] (setting [11]); 9810 and 9670 in experiment [5] (setting [12]). The z-score is 0.707 (inactive) and -0.312 (inactive) in experiment [7] (setting [13]); 0.79 and 0.38 in experiment [7] (setting [14]).

Regarding `CC1(C)O[C@@H]2C[C@H]3[C@@H]4C[C@H](F)C5=CC(=O)C=C[C@]5(C)[C@@]4(F)[C@@H](O)C[C@]3(C)[C@]2(C(=O)CO)O1`, the compound was called inactive in experiment [1], in experiment [2], in experiment [3] and in experiment [4]. For the same compound, the fold change was 0.962 (inactive) and 0.858 (inactive) in experiment [5] (setting [9]); 2.42 and 1.12 in experiment [5] (setting [10]). Besides, the cell count was 7620 and 6920 in experiment [5] (setting [11]); 7920 and 8070 in experiment [5] (setting [12]). The z-score in experiment [7] (setting [13]) is 0.713 (inactive) and 0.472 (inactive); in experiment [7] (setting [14]) it was 0.469 and 1.67.

Consider `COc1ccnc(CS(=O)c2nc3ccc(OC(F)F)cc3[nH]2)c1OC` (stereo not given), for which the compound was called inactive in experiment [1], in experiment [2], in experiment [3] and in experiment [4]. The fold change was 0.948 (inactive) and 0.839 (inactive) in experiment [5] (setting [9]); 4.32 and 0.927 in experiment [5] (setting [10]). Moreover, the cell count in experiment [5] (setting [11]) is 12000 and 8980; in experiment [5] (setting [12]) it was 12600 and 10700. Also, the results for the z-score in experiment [7] (setting [13]) and in experiment [7] (setting [14]) were 0.74 (inactive) and -0.32, respectively.

Turning to `COCCCOc1cc(C[C@@H](C[C@H](N)[C@@H](O)C[C@H](C(=O)NCC(C)(C)C(N)=O)C(C)C)C(C)C)ccc1OC`, the result in experiment [1], in experiment [2], in experiment [3] and in experiment [4] was inactive. The fold change in experiment [5] (setting [9]) is 0.948 (inactive); in experiment [5] (setting [10]), 0.866. Further, the cell count in experiment [5] (setting [11]) amounted to 8860; in experiment [5] (setting [12]), 9350.

For the compound `NC(=O)NO`, the compound was called inactive in experiment [1], in experiment [2], in experiment [3], in experiment [4] and in experiment [6]. In addition, the fold change was 0.975 (inactive) and 0.894 (inactive) and 0.861 (inactive) in experiment [5] (setting [9]); 1.12 and 0.968 and 1.05 in experiment [5] (setting [10]). Also, the cell count in experiment [5] (setting [11]) is 10300 and 8660 and 7880; in experiment [5] (setting [12]), 10600 and 9680 and 9160. In addition, the z-score in experiment [7] (setting [13]) was -0.326 (inactive); in experiment [7] (setting [14]) it was 0.485. In addition, the viability (usually a read-out of living cells in per cent, often relative to untreated cells) is 105% (inactive) in experiment [8] (at 0.000305 µM, OCI-C5x cells, with rucaparib 10 µM, 100% = cells with rucaparib alone); 113% (inactive) in experiment [8] (at 0.000305 µM, OCI-C5x cells, without rucaparib); 95.9% (active) in experiment [8] (at 0.000305 µM, OCI-P5x cells, with rucaparib 20 µM, 100% = cells with rucaparib alone); 97.6% (active) in experiment [8] (at 0.000305 µM, OCI-P5x cells, without rucaparib); 111% (inactive) in experiment [8] (at 0.00122 µM, OCI-C5x cells, with rucaparib 10 µM, 100% = cells with rucaparib alone); 112% (inactive) in experiment [8] (at 0.00122 µM, OCI-C5x cells, without rucaparib). The viability in experiment [8] (at 0.00122 µM, OCI-P5x cells, with rucaparib 20 µM, 100% = cells with rucaparib alone) was 98.6% (active); in experiment [8] (at 0.00122 µM, OCI-P5x cells, without rucaparib), 102% (inactive); in experiment [8] (at 0.00488 µM, OCI-C5x cells, with rucaparib 10 µM, 100% = cells with rucaparib alone) it was 105% (inactive); in experiment [8] (at 0.00488 µM, OCI-C5x cells, without rucaparib), 104% (inactive); in experiment [8] (at 0.00488 µM, OCI-P5x cells, with rucaparib 20 µM, 100% = cells with rucaparib alone), 101% (inactive); in experiment [8] (at 0.00488 µM, OCI-P5x cells, without rucaparib), 109% (inactive). The viability in experiment [8] (at 0.0195 µM, OCI-C5x cells, with rucaparib 10 µM, 100% = cells with rucaparib alone) is 104% (inactive); in experiment [8] (at 0.0195 µM, OCI-C5x cells, without rucaparib) it was 115% (inactive); in experiment [8] (at 0.0195 µM, OCI-P5x cells, with rucaparib 20 µM, 100% = cells with rucaparib alone), 106% (inactive); in experiment [8] (at 0.0195 µM, OCI-P5x cells, without rucaparib), 109% (inactive); in experiment [8] (at 0.0781 µM, OCI-C5x cells, with rucaparib 10 µM, 100% = cells with rucaparib alone), 116% (inactive); in experiment [8] (at 0.0781 µM, OCI-C5x cells, without rucaparib) it was 106% (inactive). In addition, the viability is 106% (inactive) in experiment [8] (at 0.0781 µM, OCI-P5x cells, with rucaparib 20 µM, 100% = cells with rucaparib alone); 116% (inactive) in experiment [8] (at 0.0781 µM, OCI-P5x cells, without rucaparib); 109% (inactive) in experiment [8] (at 0.313 µM, OCI-C5x cells, with rucaparib 10 µM, 100% = cells with rucaparib alone); 114% (inactive) in experiment [8] (at 0.313 µM, OCI-C5x cells, without rucaparib); 103% (inactive) in experiment [8] (at 0.313 µM, OCI-P5x cells, with rucaparib 20 µM, 100% = cells with rucaparib alone); 110% (inactive) in experiment [8] (at 0.313 µM, OCI-P5x cells, without rucaparib). For the same compound, the viability in experiment [8] (at 1.25 µM, OCI-C5x cells, with rucaparib 10 µM, 100% = cells with rucaparib alone) is 102% (inactive); in experiment [8] (at 1.25 µM, OCI-C5x cells, without rucaparib) it was 116% (inactive); in experiment [8] (at 1.25 µM, OCI-P5x cells, with rucaparib 20 µM, 100% = cells with rucaparib alone), 96.8% (active); in experiment [8] (at 1.25 µM, OCI-P5x cells, without rucaparib), 110% (inactive); in experiment [8] (at 5 µM, OCI-C5x cells, with rucaparib 10 µM, 100% = cells with rucaparib alone), 105% (inactive); in experiment [8] (at 5 µM, OCI-C5x cells, without rucaparib), 114% (inactive). The viability in experiment [8] (at 5 µM, OCI-P5x cells, with rucaparib 20 µM, 100% = cells with rucaparib alone) was 109% (inactive); in experiment [8] (at 5 µM, OCI-P5x cells, without rucaparib), 111% (inactive).
